# Experimental data published in PubChem BioAssay AID1851 (National Center for Advancing Translational Sciences (NCATS), 2009).
# Several values for one entry are separate records, joined by “and”; a condition that tells them apart may be missing. Identical values can stand only once. About 2,600 (16%) of roughly 16,000 compounds were called active. Inconclusive results (about 20%) are left out. The call rests on the fitted dose curve; in most records, active means well fitted curve in the direction sought with a large enough effect; inconclusive means small, poorly fitted or top-dose-only effect, or effect the other way; inactive means no such curve, though single readings can be large or run the other way. Not all results are given here. Some compounds were tested as several samples or in several runs, with calls that do not always agree.
# Target: Cytochrome P450 2D6 (Homo sapiens) (UniProt P10635)
# Test: Cytochrome panel assay with activity outcomes
# Conditions: recombinant CYP, pro-luciferin dealkylation, luminescence, p450-cyp2d6; series mostly up to 57.1 µM; activity, negative = inhibition: at the top concentration
# On the % scale 0 is the no-effect control and ±100 the full control effect.
# Chain of Cytochrome P450 2D6 (Homo sapiens) (P10635 whole entry, looked up): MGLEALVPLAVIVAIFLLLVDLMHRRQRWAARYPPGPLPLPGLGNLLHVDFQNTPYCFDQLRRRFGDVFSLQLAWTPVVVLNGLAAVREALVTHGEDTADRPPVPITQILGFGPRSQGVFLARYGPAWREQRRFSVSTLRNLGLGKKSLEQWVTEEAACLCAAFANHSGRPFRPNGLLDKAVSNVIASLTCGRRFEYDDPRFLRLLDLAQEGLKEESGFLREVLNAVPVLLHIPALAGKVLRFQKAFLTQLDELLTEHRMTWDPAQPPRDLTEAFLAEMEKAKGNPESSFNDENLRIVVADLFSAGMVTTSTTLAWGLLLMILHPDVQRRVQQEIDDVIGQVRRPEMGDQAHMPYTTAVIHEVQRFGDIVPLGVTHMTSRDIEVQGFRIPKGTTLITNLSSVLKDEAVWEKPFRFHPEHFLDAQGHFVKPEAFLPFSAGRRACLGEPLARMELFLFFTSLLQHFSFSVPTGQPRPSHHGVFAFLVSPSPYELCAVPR
SMILES,"activity, negative = inhibition",AC50
Cn1cccc1C(=O)N1CCC2(CCN(Cc3ccncc3)CC2)CC1,-13.4% (inactive),–
CC(C)CCNC(=O)C12CN(Cc3ccccc3)CC1C(c1cccc([N+](=O)[O-])c1)=NO2 (stereo not given),-23.9% (inactive),–
CCCS(=O)(=O)N1CCCC(C(=O)NCCCOC(C)C)C1 (stereo not given),32.2% (inactive),–
COc1ccc(C(=O)COC(=O)c2ccc(NC(=O)c3ccccc3)cc2)cc1,0.145% (inactive),–
Cc1noc(C)c1-c1nccc(N(C)Cc2ccco2)n1,-10.1% (inactive),–
COc1ccc(CNc2ncnc3ccc(-c4ccccc4OC)cc23)c(OC)c1,-15.8% (inactive),–
CSc1nnc(-c2ccc(Cl)cc2Cl)o1,-5.62% (inactive),–
CCCS(=O)(=O)N1CCCC(C(=O)N2CCOCC2)C1 (stereo not given),-6.68% (inactive),–
Cn1c2c(c(=O)n(C)c1=O)CN(CCN1CCNCC1)CN2,7.25% (inactive),–
COc1ccc(C(F)(F)F)cc1N/C=C\c1nnnn1-c1ccccc1,-1.69% (inactive),–
COc1ccc(CN[C@H](C)C(=O)O)cc1,6.89% [at 11.4 µM] (inactive),–
CCCCNc1c(C(=O)OCC)c(C)nc2c1cnn2CC,–,inactive and 200 nM (active)
Nc1nc(Sc2ccc([N+](=O)[O-])c3nonc23)c2[nH]cnc2n1,3.81% [at 11.4 µM] (inactive),–
COc1ccccc1NC(=O)[C@H](COCc1ccccc1)NC(=O)OC(C)(C)C,-16.4% (inactive),–
CCc1nc2c(c(SC)nn2-c2ccccc2)c(N)c1C(=O)OC,-7.9% (inactive),–
CCc1cccc(C)c1NC(=O)CSc1nc2ccc(N3C(=O)c4ccccc4C3=O)cc2s1,7.32% (inactive),–
O=C(CNS(=O)(=O)c1ccc(Br)s1)N1CCC(N2CCCCC2)CC1,–,12.6 µM (active)
Cc1ccc2c(C)nc(Nc3nc(CSc4nc5ccccc5[nH]4)cc(=O)[nH]3)nc2c1,–,3.55 µM (active)
CCC(C)NS(=O)(=O)c1ccc(NC(=O)CCC2CCCCC2)cc1 (stereo not given),-5.09% (inactive),–
COC(=O)[C@@H]1C[C@H]1[C@@H](NC(=O)c1ccccc1)c1ccccc1,-12% (inactive),–
O=S(=O)(c1ccccc1)N1CCC[C@@]2(CCN(c3ccccc3)C2)C1,-10.2% (inactive),–
COc1ccc(N2CCc3c(C)nc4c(OC)cc(OC)cc4c32)c(OC)c1,–,0.1 µM (active)

SMILES,"activity, negative = inhibition",AC50
C[C@@H](C[C@H](N)C(=O)O)C(=O)O,14.5% [at 11.4 µM] (inactive),–
COc1ccc(Br)cc1/C=C/C(=O)Nc1c(C)cccc1C,-29.7% (inactive),–
S=C(NCc1ccco1)N1CCN(Cc2ccco2)CC1,–,7.94 µM (active)
Cc1nc2cnc(N(C)C)nc2n(CCC#N)c1=O,1% (inactive),–
CCCCOC(OCCCC)[C@H](O)CSc1ccc2ccccc2c1,-15.8% [at 11.4 µM] (inactive),–
O=C(CN1CCCC1)N/N=C/c1ccc(-c2cccc(Cl)c2)o1,-20.7% (inactive),–
CCCc1nnc(SCC(=O)N2C(C)CCCC2C)n1CCCOC (stereo not given),0.151% (inactive),–
Cc1cccc(CNc2ccnc(-c3ccccc3Cl)n2)c1,–,15.8 µM (active)
CCC(=O)Nc1cccc(C(=O)/C=C/c2ccccc2)c1,-16.4% (inactive),–
Cc1cccc2nc(C(F)(F)F)nc(=O)n12,37.5% (inactive),–
COc1ccc(C(=O)Nc2cc(Cl)ccc2OC(=O)c2ccc(OC)cc2)cc1,-21.4% (inactive),–
COC(=O)N/N=C\C=C\c1ccc2c(c1)OCO2,–,11.2 µM (active)
CCOc1ccc(NC(=O)C(=O)NCC2CCCN2CC)cc1 (stereo not given),-7.58% (inactive),–
NC(Cc1ccccc1)=NCC(=O)O,9.41% [at 11.4 µM] (inactive),–
COC(=O)c1sccc1NC(=O)CSc1ccccc1NS(=O)(=O)c1ccc(Cl)cc1,-0.426% (inactive),–
COCc1nnc(NC(=O)c2ccc(S(=O)(=O)N3CCCCCC3)cc2)o1,13.5% (inactive),–
Cc1ccccc1C(=O)Oc1ccc(Br)cc1C(=S)N1CCCC1,-18.1% (inactive),–
CCCCc1cc2ccccc2c(OCCN(C)C)n1,–,2 µM (active)
Cc1nc2ccc(S(=O)(=O)NC(CC(C)C)C(=O)O)cc2s1 (stereo not given),25.2% (inactive),–
O=C(O)/C=C\C(=O)Nc1ncn[nH]1,3.54% [at 11.4 µM] (inactive),–
O=C(Nc1ccccc1N1CCN(C(=O)c2ccccc2)CC1)c1cc(Br)ccc1Cl,-14.4% (inactive),–
c1ccc(Nc2ncnc3ccc(-c4cccnc4)cc23)cc1,-13.8% (inactive),–

SMILES,"activity, negative = inhibition",AC50
O=c1cnc2cnc(Nc3ccccc3)nc2n1CCc1ccccc1,-1.38% (inactive),–
C[N+](C)([O-])CCC=C1c2ccccc2CCc2ccccc21,-5.43% [at 11.4 µM] (inactive),–
Cc1ccc(NC(=S)N2CCN(C3CCCCC3)CC2)cc1,–,14.1 µM (active)
C/C(=N\O)c1ccc2[nH]ccc2c1,-1.06% (inactive),–
COc1cc(/C=C/C(=O)O)cc(S(=O)(=O)NCCCO)c1OC,-3.23% (inactive),–
COC(=O)[C@@H]1CC[C@H](C)[C@@H](c2ccc(C)cc2)N1C(=O)c1ccc(/C=N\O[C@@H](C)CN2CCCCc3nc(C)c(C)cc32)cc1,-20.9% [at 11.4 µM] (inactive),–
COc1ccc(C(=O)/C=C2/c3ccccc3CC(C)(C)N2C)cc1,–,0.282 µM (active)
COc1ccccc1C(=O)NN1C(=O)C2C3C=CC(O3)C2C1=O (stereo not given),3.94% (inactive),–
CCOC(=O)c1c(C)nc2c(c1-c1ccc(OC)cc1)C(=O)CC(C)(C)C2,18.9% (inactive),–
CCCC(CCC)C(=O)NNc1cc(=O)c2c(=O)n(C)c(=O)n(C)c2[nH]1,-14.7% (inactive),–
CC1CCC(=NNC(=O)Cc2ccccc2)CC1 (stereo not given),-22% (inactive),–
Cc1ccccc1Cn1cc(NC(=O)CSc2nc3c(c(C(F)(F)F)n2)CCc2ccccc2-3)cn1,-12.6% (inactive),–
Cc1ccc(OC(=O)c2cccc(C(=O)Oc3ccc(C)cc3)n2)cc1,8.06% (inactive),–
CCCC(C(=O)OCCN(CC)CC)(c1ccccc1)c1ccccc1,–,63.1 nM (active) and 15.8 nM (active)
Cc1cccc(NC(=O)CSc2nc(-c3ccccc3)c(C#N)c(=O)[nH]2)c1C,-14.5% (inactive),–
CCCN(CCC)CCNC(=O)C1CCCN(S(=O)(=O)c2ccc3c(c2)oc(=O)n3C)C1 (stereo not given),-10.6% (inactive),–
COC(=O)c1ccc(C(=O)OC)c(NC(=S)N2CCN(c3ccccc3)CC2)c1,-16.5% (inactive),–
COC(=O)C1(Cc2ccccc2)C=C2C(=C(C(C)C)C(=O)C2C)CN1 (stereo not given),–,12.6 µM (active)
CCCN(C(=S)Nc1ccccc1)C1CCS(=O)(=O)C1 (stereo not given),-4.85% (inactive),–
CC(C)(C)C(=O)Nc1cccc(-c2nc3ccccc3c(=O)o2)c1,-27.2% (inactive),–
CC1CCN(c2cc(N3CCC(C)CC3)c([N+](=O)[O-])cc2/C=C(\C#N)c2nn(-c3ccccc3)c(N)c2C#N)CC1,9.51% (inactive),–
